# Reference: article PMC7862700, “An all-to-all approach to the identification of sequence-specific readers for epigenetic DNA modifications on cytosine”
# How the values were obtained:
# Assay in all cases: DAPPL (digital affinity profiling via proximity ligation, sequencing); 10 mM Tris-HCl pH 7.5, 50 mM NaCl, 1 mM DTT, 4% glycerol, room temperature, 30 min; GST-TFs on glutathione beads, 16-mer random dsDNA library, 0.1% formaldehyde crosslink after washing; high values mean tight binding
# FEV = target: T1, FEV (Homo sapiens, UniProt Q99581 1-238); conditions: protein: recombinant; tags: N-terminal GST; dsDNA, one strand shown
# T1 sequence: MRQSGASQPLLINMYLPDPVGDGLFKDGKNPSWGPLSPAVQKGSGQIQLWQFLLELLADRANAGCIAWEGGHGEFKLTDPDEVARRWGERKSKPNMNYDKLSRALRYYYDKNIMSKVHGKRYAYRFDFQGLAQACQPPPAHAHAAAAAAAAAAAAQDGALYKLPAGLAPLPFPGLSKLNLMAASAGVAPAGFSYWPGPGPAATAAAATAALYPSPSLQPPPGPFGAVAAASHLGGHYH
# Method in brief: (§1)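 Binding signal is defined as a hexamer's read frequency for one factor over its frequency for the tag-only sample. To obtain reads, GST-fused human transcription factors were expressed in yeast, captured on glutathione beads, barcoded with DNA and pooled with that sample. Pools met 200 nmole of a 16-mer random double-stranded DNA library in Tris/NaCl/DTT/glycerol buffer for 30 min at room temperature before washing, 0.1% formaldehyde crosslinking, proximity ligation (BsaI/T4 ligase, 1 h, 37 °C), PCR and Illumina NextSeq500 sequencing.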
# ETV5 = ETV5 (Homo sapiens, UniProt P41161 1-510); conditions: protein: recombinant; tags: N-terminal GST; dsDNA, one strand shown
# Method in brief: as §1
# HSF1 = HSF1 (Homo sapiens, UniProt Q00613 1-529); conditions: protein: recombinant; tags: N-terminal GST; chain copies: 3; dsDNA, one strand shown
# Method in brief: as §1
# SPIC = target: T2, SPIC (Homo sapiens, UniProt Q8N5J4 1-248); conditions: protein: recombinant; tags: N-terminal GST; dsDNA, one strand shown
# T2 sequence: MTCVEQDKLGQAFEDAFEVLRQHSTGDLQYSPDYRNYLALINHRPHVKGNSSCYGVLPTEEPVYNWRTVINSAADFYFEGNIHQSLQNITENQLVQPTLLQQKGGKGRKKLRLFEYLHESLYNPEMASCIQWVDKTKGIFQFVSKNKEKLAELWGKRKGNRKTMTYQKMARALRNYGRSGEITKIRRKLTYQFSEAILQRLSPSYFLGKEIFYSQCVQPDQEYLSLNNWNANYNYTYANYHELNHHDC
# Method in brief: as §1
# ELF4 = ELF4 (Homo sapiens, UniProt Q99607 1-663); conditions: protein: recombinant; tags: N-terminal GST; dsDNA, one strand shown
# Method in brief: as §1
# ELK4 = target: T3, ELK4 (Homo sapiens, UniProt P28324-2 1-405); conditions: protein: recombinant; tags: N-terminal GST; dsDNA, one strand shown
# T3 sequence: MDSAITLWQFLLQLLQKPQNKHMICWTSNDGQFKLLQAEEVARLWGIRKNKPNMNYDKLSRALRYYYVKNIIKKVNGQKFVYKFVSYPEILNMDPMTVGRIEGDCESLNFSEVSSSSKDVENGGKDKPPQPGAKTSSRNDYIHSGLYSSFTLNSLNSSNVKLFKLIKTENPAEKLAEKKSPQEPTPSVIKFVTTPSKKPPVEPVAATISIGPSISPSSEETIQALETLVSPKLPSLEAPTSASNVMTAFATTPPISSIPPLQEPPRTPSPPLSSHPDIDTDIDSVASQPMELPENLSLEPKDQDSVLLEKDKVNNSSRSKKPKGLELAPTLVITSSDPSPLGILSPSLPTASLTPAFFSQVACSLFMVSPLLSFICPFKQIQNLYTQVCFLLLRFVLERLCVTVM
# Method in brief: as §1
# ETV2 = target: T4, ETV2 (Homo sapiens, UniProt O00321 1-342); conditions: protein: recombinant; tags: N-terminal GST; dsDNA, one strand shown
# T4 sequence: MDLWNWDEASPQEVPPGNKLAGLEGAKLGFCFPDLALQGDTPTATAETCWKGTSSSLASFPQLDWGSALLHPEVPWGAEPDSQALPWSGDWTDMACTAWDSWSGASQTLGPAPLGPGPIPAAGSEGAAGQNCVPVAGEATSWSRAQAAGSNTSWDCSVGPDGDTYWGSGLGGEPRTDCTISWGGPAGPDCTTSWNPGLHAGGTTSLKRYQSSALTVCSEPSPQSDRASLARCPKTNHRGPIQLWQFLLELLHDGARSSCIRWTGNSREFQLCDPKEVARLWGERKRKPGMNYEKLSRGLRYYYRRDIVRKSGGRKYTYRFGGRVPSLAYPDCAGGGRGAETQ
# Method in brief: as §1
# ELF3 = target: T5, ELF3 (Homo sapiens, UniProt P78545 1-371); conditions: protein: recombinant; tags: N-terminal GST; dsDNA, one strand shown
# T5 sequence: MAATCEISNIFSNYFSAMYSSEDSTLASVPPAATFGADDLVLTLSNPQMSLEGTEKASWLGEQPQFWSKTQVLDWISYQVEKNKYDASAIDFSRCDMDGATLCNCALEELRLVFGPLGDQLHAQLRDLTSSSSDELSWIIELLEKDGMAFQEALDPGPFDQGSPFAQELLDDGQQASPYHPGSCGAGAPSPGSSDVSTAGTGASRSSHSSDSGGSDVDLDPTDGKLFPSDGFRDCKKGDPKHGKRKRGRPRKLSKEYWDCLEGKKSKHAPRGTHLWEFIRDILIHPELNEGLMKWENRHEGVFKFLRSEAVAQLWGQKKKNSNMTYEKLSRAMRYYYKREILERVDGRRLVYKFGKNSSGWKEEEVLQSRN
# Method in brief: as §1
# CRX = CRX (Homo sapiens, UniProt O43186 1-299); conditions: protein: recombinant; tags: N-terminal GST; dsDNA, one strand shown
# Method in brief: as §1
# Sequence of CRX (O43186 whole entry): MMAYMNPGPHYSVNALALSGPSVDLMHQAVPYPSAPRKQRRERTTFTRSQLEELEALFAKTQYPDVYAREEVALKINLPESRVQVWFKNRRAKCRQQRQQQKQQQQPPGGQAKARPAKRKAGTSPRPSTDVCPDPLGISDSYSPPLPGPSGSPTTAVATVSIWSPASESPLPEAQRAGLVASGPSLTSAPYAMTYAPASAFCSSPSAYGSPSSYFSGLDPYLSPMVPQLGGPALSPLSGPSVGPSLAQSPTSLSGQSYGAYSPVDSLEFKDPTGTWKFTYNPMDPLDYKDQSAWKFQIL
# Sequence of HSF1 (Q00613 whole entry): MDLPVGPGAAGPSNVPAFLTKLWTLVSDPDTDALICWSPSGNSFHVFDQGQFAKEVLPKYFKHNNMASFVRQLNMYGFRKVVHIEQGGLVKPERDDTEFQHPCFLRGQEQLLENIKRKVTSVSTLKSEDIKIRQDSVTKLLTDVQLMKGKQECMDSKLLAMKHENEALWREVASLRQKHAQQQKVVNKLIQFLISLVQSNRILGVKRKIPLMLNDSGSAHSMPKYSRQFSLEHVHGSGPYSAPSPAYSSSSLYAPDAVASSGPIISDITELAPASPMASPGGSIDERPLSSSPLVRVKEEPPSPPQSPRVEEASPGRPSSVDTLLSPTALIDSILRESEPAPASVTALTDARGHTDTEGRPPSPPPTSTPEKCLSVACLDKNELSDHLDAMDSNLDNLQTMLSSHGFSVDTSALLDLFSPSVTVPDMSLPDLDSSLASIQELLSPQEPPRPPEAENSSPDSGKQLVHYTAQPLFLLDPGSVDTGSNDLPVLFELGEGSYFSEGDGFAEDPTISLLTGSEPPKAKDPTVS
# Sequence of ELF4 (Q99607 whole entry): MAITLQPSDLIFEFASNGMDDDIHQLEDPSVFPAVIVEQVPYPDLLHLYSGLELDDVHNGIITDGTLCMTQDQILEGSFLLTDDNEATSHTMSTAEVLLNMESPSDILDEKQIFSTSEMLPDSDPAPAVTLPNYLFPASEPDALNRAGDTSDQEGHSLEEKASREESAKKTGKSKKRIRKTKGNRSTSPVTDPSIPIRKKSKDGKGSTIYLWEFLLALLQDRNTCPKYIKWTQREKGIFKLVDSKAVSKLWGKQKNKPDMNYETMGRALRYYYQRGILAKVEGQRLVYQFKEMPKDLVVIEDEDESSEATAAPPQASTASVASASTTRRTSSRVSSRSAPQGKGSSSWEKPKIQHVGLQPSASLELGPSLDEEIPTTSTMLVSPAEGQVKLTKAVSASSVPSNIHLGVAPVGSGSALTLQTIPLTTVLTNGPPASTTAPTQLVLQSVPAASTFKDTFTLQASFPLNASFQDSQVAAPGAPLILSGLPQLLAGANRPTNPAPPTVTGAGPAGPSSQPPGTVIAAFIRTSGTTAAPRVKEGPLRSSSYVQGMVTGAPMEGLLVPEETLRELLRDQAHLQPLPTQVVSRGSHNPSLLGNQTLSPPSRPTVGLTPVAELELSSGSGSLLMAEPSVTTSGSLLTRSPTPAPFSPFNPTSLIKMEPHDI
# Sequence of ETV5 (P41161 whole entry): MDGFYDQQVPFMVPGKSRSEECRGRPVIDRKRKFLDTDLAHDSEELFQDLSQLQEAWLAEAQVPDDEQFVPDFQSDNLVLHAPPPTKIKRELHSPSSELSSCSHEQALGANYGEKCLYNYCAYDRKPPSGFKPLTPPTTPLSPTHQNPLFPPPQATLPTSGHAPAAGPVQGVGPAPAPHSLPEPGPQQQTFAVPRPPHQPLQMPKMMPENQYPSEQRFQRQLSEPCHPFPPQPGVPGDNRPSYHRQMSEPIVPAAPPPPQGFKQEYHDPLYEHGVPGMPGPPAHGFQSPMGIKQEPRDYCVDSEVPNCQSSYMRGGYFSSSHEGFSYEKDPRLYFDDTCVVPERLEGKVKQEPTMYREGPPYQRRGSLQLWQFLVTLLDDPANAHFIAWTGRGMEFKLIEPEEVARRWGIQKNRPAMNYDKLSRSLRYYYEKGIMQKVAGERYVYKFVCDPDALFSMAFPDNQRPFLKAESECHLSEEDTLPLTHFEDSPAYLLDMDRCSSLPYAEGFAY
sequence,measurement,setting,value
GCCTTA,binding signal,FEV,"1.11 fold enrichment (6-mer frequency, TF over GST control)"
same,binding signal,ETV5,"1.13 fold enrichment (6-mer frequency, TF over GST control)"
same,binding signal,HSF1,"1.3 fold enrichment (6-mer frequency, TF over GST control)"
same,binding signal,SPIC,"1.07 fold enrichment (6-mer frequency, TF over GST control)"
same,binding signal,ELF4,"1.3 fold enrichment (6-mer frequency, TF over GST control)"
same,binding signal,ELK4,"1.1 fold enrichment (6-mer frequency, TF over GST control)"
same,binding signal,ETV2,"1.1 fold enrichment (6-mer frequency, TF over GST control)"
same,binding signal,ELF3,"1.24 fold enrichment (6-mer frequency, TF over GST control)"
same,binding signal,CRX,"1.64 fold enrichment (6-mer frequency, TF over GST control)"
